Assay outcomes (PubChem BioAssay)
Rows were chosen to be rich in hits. Some 19% of all compounds tested hit in one or more screens of this group.
IL1B secr inh – qHTS for Inhibitors of Inflammasome Signaling: IL-1-beta AlphaLISA Primary Screen. THP-1 LPS/ATP IL-1B secretion, AlphaLISA, 16 h; active compounds read low. 4.7% of 360,000 active. activity change, % at 57.5 µM; in the data active = activity change below about -50%; inconclusive = mostly about -30% to -49%; note: % is set by controls: 0 for no effect and ±100 for the full control effect
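THP-1 cells pretreated 1 hr with compounds (up to 57.5 uM final), then stimulated with LPS (250 ng/mL final) plus ATP (1.25 mM final); secreted IL-1B measured by AlphaLISA after 16 hr, decreased signal indicating inhibition.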
DT40 TDP1 CPT – qHTS for Inhibitors of human tyrosyl-DNA phosphodiesterase 1 (TDP1): qHTS in cells in presence of CPT; chicken DT40 Tdp1-/-;hTDP1 cells + 20 nM CPT, ATP luminescence, 48 h; Potency, µM (series often up to 46.2 µM), for inactives: at the top dose activity change, negative = growth inhibition, actives largely listed as inhibitors; 12% of 420,000 active; note: potency is the fitted concentration of half-maximal effect; % is set by controls: 0 for no effect and ±100 for the full control effect; nearly all actives have a fitted effect of over 55% in size
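Cell growth measured by CellTiter-Glo luminescence after a minimum 48 h, 37 C compound exposure with 20 nM CPT in Tdp1-knockout DT40 cells stably expressing hTDP1, seeded 400/well; qHTS titration format.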
SW480 rerep – A quantitative high throughput screen for small molecules that induce DNA re-replication in SW480 colon adenocarcinoma cells; SW480 DNA re-replication, Hoechst DNA content imaging, 48 h; Potency, µM (top dose mostly 46.1 µM), inactives show top-dose re-replication activation, usual class: activators; 1.8% of 340,000 active; note: potency is the fitted concentration of half-maximal effect; % of control where 0% means no effect; nearly all actives have a fitted effect of over 55% in size
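Per well, 250 cells were exposed to pinned compound for 48 hr. Nuclear DNA was visualised with Hoechst (40 min, 37 C) and total object intensity recorded by fluorescence scanning.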
DT40 TDP1 no CPT – qHTS for Inhibitors of human tyrosyl-DNA phosphodiesterase 1 (TDP1): qHTS in cells in absence of CPT; DT40 Tdp1-/- hTDP1 cells, no CPT, ATP luminescence, 48 h; Potency, µM (doses to about 46.2 µM), for inactives: at the highest dose activity change, negative = growth inhibition, usual class: inhibitors; AID 686978, 2013; 15% of 420,000 active; note: potency is the fitted concentration of half-maximal effect; % is set by controls: 0 for no effect and ±100 for the full control effect; nearly all actives have a fitted effect of over 55% in size
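Growth of hTDP1-complemented DT40 Tdp1-knockout cells is measured by ATP luminescence after at least 48 hr compound exposure at 37 °C, with DMSO substituting for the 20 nM CPT used in the parallel screen.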
Chronic BCR inh – qHTS Assay to Find Inhibitors of Chronic Active B-Cell Receptor Signaling | ABC-DLBCL IkBa-CBG/CBR reporter, luminescence ratio, 4 h | Potency, µM (series often up to 46.1 µM), without a hit: at the top dose activity change, negative = inhibition, usual class: inhibitors | 0.05% of 340,000 active | AID 493014, 2011; active = well fitted inhibition curve with a large enough effect in the signal ratio, with a control signal flat, not every such curve was filed as active; inconclusive = small, poorly fitted or top-dose-only effect, or effect the other way, or a change in a side signal; the % refers to the signal ratio;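 note: potency is the fitted concentration of half-maximal effect; plate controls were basal doxycycline-induced cells for no effect and cells given 10 µM MG132 for full effect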
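Doxycycline induced both beetle luciferases in TMD8 lymphoma cells; IKK-driven degradation limits the IkappaBalpha-fused green signal, while red luminescence normalises for cell number and nonspecific effects. Compounds tested up to 46 uM, 4 hrs.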
MCF10A rereplic – A quantitative high throughput screen for small molecules that induce DNA re-replication in MCF 10a normal breast cells; MCF 10A DNA re-replication, Hoechst nuclear intensity, 48 h; Potency, µM (doses to about 46.1 µM), for the others: at the highest dose activity, positive = re-replication, actives largely listed as activators; 2.9% of 350,000 active; note: potency is the fitted concentration of half-maximal effect; % of control where 0% means no effect; nearly all actives have a fitted effect of over 50% in size
* = called active by the depositor; ? = inconclusive; nt = not tested or not shown; [ ] = dose if it differs, or a comment. Unless noted, calls come from the whole dose curve; as a rule, active = well fitted curve in the direction sought with a large enough effect; inconclusive = small, poorly fitted or top-dose-only effect, or another doubt; inactive = no such curve, though single readings can be large; an effect the other way counts as inactive or inconclusive.

SMILES	IL1B secr inh	DT40 TDP1 CPT	SW480 rerep	DT40 TDP1 no CPT	Chronic BCR inh	MCF10A rereplic
O=C(c1ccccc1)C(O)c1ccccc1 (centres undefined)	-19.8	14.9%	7.8%	7.5%	-2.6%	?
O=C(COc1ccc(Cl)cc1)OCCNC12CC3CC(CC(C3)C1)C2	nt	11.9%	3.5%	-12.1%	nt	5.1%
CCOC(=O)c1[nH]nc(-c2cc(CC)c(O)cc2O)c1-c1cscn1	-60.6*	?	16.9%	?	?	19.2%
CCN(CCCNC(=O)c1cc2c(-c3cccc(OC)c3)nn(C)c2s1)Cc1ccccc1	-84.5*	9.2µM*	?	?	?	?
C=CCn1c(SCc2ccc(C(=O)OC)cc2)nnc1-c1sc(N)nc1C	-7.8	-6.5%	2.6%	-6.8%	-1.3%	-42.2%
Cc1ccc(NC(=O)COC(=O)c2ccccc2-c2nc3ccccc3s2)c(C)c1	-26.7	?	1.3%	?	-3.5%	?
CC(C)C[C@H](N)c1nnc(S(=O)(=O)Cc2ccc(F)cc2)o1	-116.8*	1.3µM*	?	2.06µM*	?	?
NC(=O)N/N=C/c1ccc(-c2cccc(C(F)(F)F)c2)o1	-6.3	-2.6%	-11.8%	-2.0%	?	4.61µM*
Cc1noc(C)c1S(=O)(=O)N1CCCN(C(=O)/C=C/c2ccccc2F)CC1	-4.9	-14.2%	1.8%	?	-1.5%	8.4%
Cc1ccc(-n2c(-c3ccc(Cl)cc3)c[n+]3c2CCC3)cc1	0.0	3.26µM*	0.5%	3.26µM*	3.0%	1.2%
CC(C)Oc1ccc(CNC(=O)CCC(=O)N2CC(C)Sc3ccccc32)cc1 (centres undefined)	0.0	16.4µM*	-7.3%	?	?	12.1%
Cc1nc2c(=O)[nH]n(C)c2nc1C	-7.6	-1.3%	nt	-10.8%	nt	nt
Cc1cccc(CCN(CC(=O)NC2CCCCC2)C(=O)c2csnn2)c1	1.4	9.7%	5.2%	-17.0%	6.0%	-3.0%
O=S(=O)(Cc1ccccc1)NCCc1cccc(Cl)c1	-14.6	34.4%	-4.7%	5.2%	?	1.6%
CC(C)(C)C(=O)NCCc1nc2ccccc2n1CC(=O)c1ccccc1	13.5	-23.4%	-7.4%	?	-6.7%	0.0%
Cc1nc(N)nc(N)c1CCCc1ccc(Cl)c(Cl)c1	-103.5*	10.3µM*	-135.4%	2.59µM*	nt	2.6%
Cc1ccc(C(c2nnnn2C2CCCCC2)N(C)C2CCCCC2)cc1 (centres undefined)	-13.8	23.1µM*	10.9%	23.1µM*	5.5%	?
CCN(C(=O)COC(=O)/C=C/c1nc2ccccc2s1)c1c(N)n(Cc2ccccc2)c(=O)[nH]c1=O	-59.7*	-22.4%	-7.8%	0.3%	nt	28.6%
COc1ccc(CNC(=O)CCc2nnc3n(CC(C)C)c(=O)c4ccccc4n23)cc1	nt	0.3%	nt	-3.8%	nt	nt
COc1cc(C(=O)NCCCN(C)C)ccc1OCC(=O)Nc1cccc(C(F)(F)F)c1	-53.2*	?	?	?	0.0%	?
O=P(O)(O)CCP(=O)(c1ccccc1)c1ccccc1	31.1	3.8%	-8.0%	-9.4%	11.9%	-3.2%
CC1Sc2ccc(S(=O)(=O)N3CCC(C(=O)NCC(C)c4ccccc4)CC3)cc2NC1=O (centres undefined)	-15.2	?	-0.4%	?	?	20.1%
COc1ccc(S(=O)(=O)NC(=O)C2(C)CCN2C(=O)Cc2ccccc2Cl)cc1 (centres undefined)	-24.4	-12.2%	nt	-0.6%	nt	nt
O=C(c1ccccc1-c1ccccc1)N1CCN(c2ccccn2)CC1	0.0	3.26µM*	7.31µM*	2.59µM*	-4.2%	7.31µM*
COC(C(=O)Nc1ccnn1C1CCN(Cc2ccc(C)s2)CC1)c1ccccc1 (centres undefined)	-29.6	-11.9%	1.4%	-25.1%	0.1%	23.2%
SMILES	IL1B secr inh	DT40 TDP1 CPT	SW480 rerep	DT40 TDP1 no CPT	Chronic BCR inh	MCF10A rereplic
CC(C)[C@@H]1CC[C@@H](C)C[C@H]1O	nt	-2.4%	nt	-17.7%	nt	nt
COc1ccccc1-c1ccc(/C=C2/C=C(CC(C)C)OC2=O)o1	-21.0	-19.0%	-0.8%	?	0.3%	?
O=C(NC(=S)NNC(=O)c1cnccn1)c1ccc(Cl)cc1	19.9	8.2µM*	11.6%	?	1.0%	0.0%
CCc1cccc(CC)c1-n1c(SCC(=O)N2CCc3ccccc3C2)nnc1-c1cccnc1	-57.8*	18.4µM*	-0.4%	23.1µM*	-2.9%	23.7%
COc1ccccc1-n1c(-c2ccc(Cl)cc2)c[nH]c1=S	24.1	23.1µM*	-8.1%	20.6µM*	?	16.1%
COc1ccc(Br)cc1C(=O)Nc1ccccc1N1CCN(C(=O)c2ccccc2)CC1	-63.0*	?	9.1%	16.4µM*	0.7%	20.6%
CCc1nc2ccc(C(=O)NCc3ccc(N(C)C)cc3)cc2nc1CC	nt	?	nt	?	19.0%	nt
Cc1ccc2c(c1)c(C)c(C)n2CC(O)Cn1nc(C)c(Br)c1C (centres undefined)	?	-26.8%	20.2%	?	?	?
O=C(COC(=O)/C=C/c1ccc([N+](=O)[O-])cc1)NNC(=O)c1ccccc1	-16.4	16.7%	-6.9%	14.7%	-0.7%	-0.2%
O=C(Cn1ncc2c3ccccc3n(Cc3cccc(Cl)c3)c2c1=O)N1CCCCCC1	nt	18.4µM*	nt	20.6µM*	nt	nt
CCOC(=O)NC(=O)/C(C#N)=C(/C)N(C)C	0.6	-0.9%	2.3%	18.7%	-12.3%	-13.6%
O=S(=O)(Nc1cccc(-c2cn3cccnc3n2)c1)c1ccc(Cl)cc1	-70.2*	?	25.7%	?	-1.0%	17.9%
COc1ccc(-n2c(SCC(=O)Nc3cc(C)on3)nc3c(c2=O)SC(C)C3)cc1 (centres undefined)	-25.5	-2.0%	nt	?	nt	nt
CCOC(=O)c1c(NC(C)=O)sc2c(OCC(O)CNC(C)(C)C)c(Br)ccc12 (centres undefined)	-71.9*	?	?	10.3µM*	6.1%	?
CC1NC(=O)NC1CCCCCC(=O)Nc1ccc(F)c(Cl)c1 (centres undefined)	-115.7*	5.6%	-5.5%	-20.9%	0.3%	-1.9%
c1cnc2cc3c(cc2n1)[C@@H]1CNC[C@H]3C1	nt	2.5%	nt	5.9%	nt	nt
CCOC(=O)c1cc2c(=O)n3ccccc3nc2n(C(C)C)c1=NC(=O)c1ccncc1	-14.3	-14.3%	17.5%	?	-8.9%	-0.5%
S=c1[nH]nc(SCc2ccccc2)c2[nH]cnc12	26.6	?	-19.0%	4.61µM*	nt	-35.2%
